According to PubChem BioAssay (NCI):
Values joined by “and” are separate entries in the source; they are usually repeats but may differ in a detail not shown here. Identical values can stand only once. The panel holds about 79,000 compounds, 15% with a hit somewhere; the sample as a whole holds those more often. Rule as the data show it: active = growth inhibition above about 70%; inactive = the rest.

Experiments:
[1] = NCI Yeast Anticancer Drug Screen. Data for the rad50 strain (AID 155);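 also: 0% = growth of vehicle-only cultures of the same strain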; conditions: S. cerevisiae rad50 strain growth inhibition, hits give high values; at 50.0 µM unless noted
Procedure, shortened: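 DNA repair mutant yeast, compound exposure, growth read-out; inhibition is taken relative to vehicle.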

[2] = NCI Yeast Anticancer Drug Screen. Data for the mec2-1 strain (AID 157); conditions: S. cerevisiae mec2-1 strain, hits give high values; at 50.0 µM unless noted
Procedure, shortened: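 Each compound was tested on mec2-1 yeast, a strain altered in DNA damage repair or cell cycle control. Growth inhibition is reported relative to vehicle.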

[3] = NCI Yeast Anticancer Drug Screen. Data for the sgs1 mgt1 strain (AID 161);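 also: 0% = growth of cultures given vehicle only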; conditions: S. cerevisiae sgs1 mgt1 strain, hits give high values; at 50.0 µM unless noted
Procedure, shortened: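 Genetically altered yeast, compound exposure, growth inhibition relative to vehicle.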

[4] = NCI Yeast Anticancer Drug Screen. Data for the cln2 rad14 strain (AID 165);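 also: 0% = growth equal to vehicle treated cultures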; conditions: S. cerevisiae cln2 rad14 strain, hits give high values; at 50.0 µM unless noted
Procedure, shortened: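 Test compounds were added to cln2 rad14 yeast cultures; inhibition of growth was then determined by comparison with vehicle treatment.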

[5] = NCI Yeast Anticancer Drug Screen. Data for the bub3 strain (AID 167); conditions: S. cerevisiae bub3 mutant strain, hits give high values; at 50.0 µM unless noted
Procedure, shortened: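 In this screen, a yeast mutant lacking normal mitotic checkpoint function is challenged with compound. Relative growth versus vehicle gives the inhibition value.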

[6] = NCI Yeast Anticancer Drug Screen. Data for the mlh1 rad18 strain (AID 175); conditions: S. cerevisiae mlh1 rad18 strain growth inhibition, hits give high values; at 50.0 µM unless noted
Procedure, shortened: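 Inhibition values reflect reduced growth of mutant yeast versus vehicle-treated controls following compound exposure; the mutations affect DNA damage repair.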

Measured: growth inhibition

CC(C)(C)OC(=O)NCC(=O)NC1C/C(=N\O)c2sccc21 (stereo unspecified)
inactive: [1] 17.4% | [2] 5.8% | [3] 11.3% | [4] 15.6% | [5] -5.35% | [6] 39.5%

Cc1ncc(C(N)=S)c(N)n1
inactive: [1] 9.95% | [2] -0.05% | [3] -0.15% | [4] -47.4% | [5] -8.55% | [6] 14.3%

C[n+]1c(/C=C\C=C\c2ccccc2)sc2ccccc21
inactive: [1] 16.6% | [2] 2.05% | [3] 16.1% | [4] 18.1% | [5] 3% | [6] 11.2%

CN(C)CCCNC(=O)CCNC(=O)c1cc(NC(=O)c2cc(NC(=O)c3cc(NC(=O)CCCNC(=O)c4cc(NC(=O)c5cc(NC(=O)c6nccn6C)cn5C)cn4C)cn3C)cn2C)cn1C
inactive: [1] 7.55% | [2] -14.8% | [3] -2% | [4] -1.35% | [5] 4% | [6] -25.3%

NCCSS(=O)(=O)O
inactive: [1] 3.25% | [2] 4.45% | [3] -17.7% | [4] -41.5% | [5] 0.45% | [6] -24.9%

C=C[C@]1(C)C=C2CC[C@@H]3[C@](C)(CCC[C@@]3(C)C(=O)O)[C@H]2CC1
inactive: [1] 14.5% | [2] 8.7% | [3] 13.8% | [4] -9.05% | [5] -1.9% | [6] 29.8%

CC(=O)NNS(=O)(=O)c1ccccc1
inactive: [1] 8.1% | [2] 28.6% | [3] 4.15% | [4] -1.15% | [5] -17.9% | [6] 16.8%

CCOC(=O)C/C(O)=C(/C=N/C(=S)NNC(C)=O)C(=O)OCC
inactive: [1] -27.1% | [2] -28.9% | [3] -32.2% | [4] 2.65% | [5] -19.6% | [6] -8.65%

S=c1[nH]nc2scnn12
inactive: [1] -2.85% | [2] 3.55% | [3] 4.25% | [4] -45.5% | [5] 7.4% | [6] -9.3%

COC1(OC)CC2C(=O)N(Cc3ccccc3)C1CC2S(=O)(=O)c1ccccc1 (stereo unspecified)
inactive: [1] 6.7% | [2] -2.1% | [3] -16.1% | [4] 22.8% | [5] -2.3% | [6] 11.4%

CCCCC(/C=C(\C(C)=O)C(=O)OCC)CC (stereo unspecified)
inactive: [1] -5.95% | [2] -39.1% | [3] -28.1% | [4] -10.5% | [5] -37% | [6] -40.6%

CCN(CC)CCN=c1nc(/C=C\C=C\NN(C)C(=S)SC)c(C)nn1C
inactive: [1] -49.7% | [2] -7.95% | [3] -15% | [4] -12.3% | [5] -1.05% | [6] -12.8%

CC(=O)NS(=O)(=O)c1ccc(NC(=O)/C=C/C(=O)O)cc1
inactive: [1] 1.1% and -16.6% | [2] -15.7% and -18.1% | [3] -0.45% | [4] -3.05% | [5] -11.7% | [6] 19.9% and -18%

CCCCCCCSCC(=O)OCC
inactive: [1] -12.6% | [2] -19.8% | [3] -22.5% | [4] 7.2% | [5] -6.5% | [6] -5.75%

COc1cc(C)cc2c1C(C)(C)CCC2(C)C
inactive: [1] 5.4% | [2] -24.6% | [3] -5.8% | [4] -7.15% | [5] 16% | [6] -0.65%

COc1ccc2[nH]c3ccccc3c(=O)c2c1
inactive: [1] 12.6% | [2] -3.2% | [3] 8.8% | [4] -66.4% | [5] 3% | [6] -6.65%

C=C(C)C1CC[C@@](C)(O)[C@H](C#N)C1 (stereo partly specified)
inactive: [1] 6.15% | [2] -15.7% | [3] -22.8% | [4] -12.2% | [5] -38.5% | [6] -44%

O=C1OCC(c2ccccc2)=C1c1ccccc1
inactive: [1] 22.3% | [2] -3% | [3] 20.3% | [4] -16% | [5] 6.35% | [6] 16.6%

O=c1n(CC2CO2)c(=O)n(CC2CO2)c(=O)n1CC1CO1 (stereo unspecified)
inactive: [1] -8.4% and -1.15% | [2] 11.6% and 8.65% | [3] 19.7% and -18.9% | [4] -25.3% and -6.25% | [5] 26.1% and -34% | [6] 28.1% and 2.45%

Nc1c(Cl)ccc2c(Cl)ccnc12
inactive: [1] -1.15% | [2] -9.55% | [3] -7.2% | [4] -21.1% | [5] -9.55% | [6] 7.55%

O=C1CSC(c2cccc([N+](=O)[O-])c2)N1c1nncs1 (stereo unspecified)
inactive: [1] 8.55% | [2] 11.7% | [3] 6.8% | [4] 5.15% | [5] 3.4% | [6] 5.5%
